PubChem BioAssay (NCI)
About 83,000 compounds went through this panel and 20% of them were active in at least one assay; those are over-represented in the sample as a whole.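 Single-dose data. Exposure time 48 hours. Values below 10 considered active.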 The source made the active and inactive calls.

How the values were obtained:
Assay in all cases: NCI-60 one-dose screen, 48 h (100 = growth as untreated, 0 = no growth, -100 = all killed)
Settings in all cases: 10 µM unless noted
[1] = system: HCT-15 colon
[2] = system: SNB-75 CNS
[3] = system: SNB-19 CNS
[4] = system: U251 CNS
[5] = system: PC-3 prostate
[6] = system: SK-MEL-5 melanoma
[7] = system: LOX IMVI melanoma
[8] = system: SK-MEL-28 melanoma
[9] = system: UACC-62 melanoma
[10] = system: HT29 colon

Measured: growth

O=C(NCCN1CCC(O)CC1)c1cc2c(o1)C(=O)c1ccccc1C2=O
active: [1] -80.8% | [2] -98.5% | [3] -98.1% | [4] -88.1% | [5] -28.4% | [6] -99.2% | [7] -89.3% | [8] -74.3%

O=C(/C=C/c1ccccc1)c1ccc2ccccc2c1
inactive: [1] 48.5% | [2] 107% | [3] 99.3% | [4] 93.2% | [5] 90.1% | [6] 92% | [9] 92.6% | [7] 89.3% | [8] 108%

Cc1cc(=O)[nH]c(N/N=C/c2cc(Br)ccc2O)n1
inactive: [1] 30.5% | [2] 62.9% | [3] 40.6% | [4] 26.8% | [5] 56.8% | [6] 26.3% | [8] 42.8%
active: [9] 4.29% | [7] 9.27%

CC(=O)Nc1nccs1
inactive: [1] 98% | [2] 106% | [3] 96.3% | [4] 98.9% | [5] 96.1% | [6] 101% | [9] 92.7% | [7] 94.8% | [8] 98.6%

COc1c(C)cnc(CSc2nc(-c3ccc(C)cc3)cn2-c2ccc(Cl)cc2)c1C
inactive: [1] 98% | [2] 98.7% | [3] 93.7% | [4] 104% | [5] 81.7% | [6] 105% | [9] 81.8% | [7] 96.5% | [8] 97.4%

O=c1[nH]c(NCc2nnnn2-c2ccc(Br)cc2)nc2sc3c(c12)CCCC3
inactive: [1] 98% | [3] 96.1% | [5] 84.4% | [6] 99.5% | [9] 87.1% | [7] 95.8% | [8] 112%

CS(=O)(=O)c1ccc(-c2nc3cc(Cl)ccc3n2CC(=O)N/N=C/c2ccc(Cl)cc2)cc1
inactive: [1] 72.6% | [2] 42.1% | [3] 51.3% | [4] 30.5% | [5] 45.5% | [6] 23.1% | [9] 56.2% | [7] 30.7% | [8] 43.6%

Cc1cc(C(c2ccccc2)c2ccccc2)ccc1NS(=O)(=O)c1ccccc1
inactive: [1] 96.3% | [2] 95.4% | [3] 101% | [4] 94.6% | [5] 83.6% | [6] 94.8% | [9] 85.2% | [7] 87.7% | [8] 112%

Nc1ccc2c(S(=O)(=O)O)ccc(S(=O)(=O)O)c2c1
inactive: [1] 105% | [2] 92% | [3] 93.5% | [4] 99.5% | [5] 91.9% | [6] 93.5% | [9] 90.5% | [7] 98.1% | [8] 116%

COc1cc2oc(-c3cccc(C(=O)Nc4ccc(C#N)cc4)c3)cc(=O)c2c(O)c1OC
inactive: [10] 53.9% | [2] 83.9% | [3] 44% | [4] 61.3% | [6] 70.3% | [9] 41.5% | [7] 55.7% | [8] 32.8%
active: [5] 7.86%

COc1ccc(/C(C)=C(\c2ccc(Cl)cc2)c2ccc(OCCN3CCCC3)cc2)cc1F
inactive: [2] 47.6% | [3] 42.8% | [4] 19.1% | [5] 30%
active: [1] 1.16% | [9] -30.2% | [7] -88.3% | [8] -42.1%

CCNCCNc1cc(-c2ccc(C(F)(F)F)cc2)c(C#N)c2nc3cc(Cl)c(Cl)cc3n12
active: [1] -80.1% | [2] -93.7% | [3] -62.7% | [4] -94% | [5] -88.4% | [6] -98.9% | [9] -63.3% | [7] -74% | [8] -96.5%

C=C(C)C1CCC(=C)C2CCC3(C)OC12/C=C(/COC(C)=O)CCC3O (stereo not given)
inactive: [1] 96.1% | [2] 126% | [4] 89% | [5] 95.9% | [6] 93.2% | [9] 94.2% | [7] 84.2% | [8] 156%

CC[C@@H](C[C@H](CCO)c1ccccc1)c1cc2ccccc2o1
inactive: [1] 95.3% | [2] 79.9% | [3] 97.4% | [4] 90.9% | [5] 78.8% | [6] 106% | [9] 88.4% | [7] 101% | [8] 102%

O=C1Nc2ccccc2SC1C1SC(=S)N(Cc2ccccc2)C1=O (stereo not given)
inactive: [1] 103% | [2] 51.4% | [3] 107% | [4] 98.3% | [5] 88.4% | [6] 95.9% | [9] 98.5% | [7] 86.2% | [8] 58.8%
